The list is not random: actives were taken first. Their share in the collection is about 19%.
Shiga inhibitor: A qHTS for Small Molecule Inhibitors of Shiga Toxin; Vero cells, Shiga toxin protein synthesis inhibition reporter; 9.2% of 290,000 active; inhibition, % at 38.7 µM; in the data active means inhibition mostly above about 28%, no sharp cut-off; inactive means mostly below about 43%; further: 0% is about no effect
Pf growth 96h: Primary qHTS for delayed death inhibitors of the malarial parasite plastid, 96 hour incubation; AID 504834, 2011; 6.9% of 320,000 active; Potency, µM (doses to about 28.7 µM), for inactives: at the top dose activity change, negative = inhibition, most hits filed as inhibitors; P. falciparum luciferase reporter growth, 96 h; further: potency means the concentration at half of the fitted maximal effect; on the % scale 0 is the no-effect control and ±100 the full control effect
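Two-generation exposure (96 h) targets delayed-death phenotype. Reporter parasites carrying integrated firefly luciferase, in red cells at 2% hematocrit and 0.05% parasitemia final, kept at 37 C, 5% CO2; luminescence loss indicates inhibition.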
Pf growth 48h: Primary qHTS for delayed death inhibitors of the malarial parasite plastid, 48 hour incubation; P. falciparum luciferase growth in erythrocytes, 48 h; Potency, µM (doses to about 28.7 µM), for inactives: at the highest dose activity change, negative = inhibition, usual class: inhibitors; 5.9% of 310,000 active; further: potency means the concentration at half of the fitted maximal effect; on the % scale 0 is the no-effect control and ±100 the full control effect
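Luciferase-expressing parasites in RBCs, 2% Hct / 0.1% parasitemia final; RPMI 1640 + 0.5% Albumax; 37 C, 5% CO2, one generation; luminescence read-out, lower signal = inhibition.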
SARS PLP yeast: qHTS of Yeast-based Assay for SARS-CoV PLP; S. cerevisiae expressing SARS-CoV PLpro, growth rescue; Potency, µM (titrated, usually from 32.9 µM), inactives show at the top dose activity, positive = growth rescue, actives largely listed as activators; AID 485353, 2010; 0.19% of 330,000 active; calls by dose curve; further: potency means the concentration at half of the fitted maximal effect; 0% is about no effect; nearly all actives have a fitted effect of over 55% in size
AMA1-RON2 inh: qHTS for Inhibitors of AMA1-RON; Towards Development of Antimalarial Drug Lead: Primary Screen. Plasmodium falciparum AMA1 (3D7) - RON2 peptide interaction. AlphaScreen AMA1-biotinylated RON2 peptide binding. Potency, µM (series often up to 58.2 µM), inactives show at the highest dose activity change, negative = inhibition, hits mostly inhibitors. 0.2% of 360,000 active. AID 720542, 2013;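 further: potency means the concentration at half of the fitted maximal effect; 0% = vehicle wells and -100% = peptide control; nearly all actives have a fitted effect of over 45% in size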
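AMA1 (3D7) with his tag at 25 nM final met compounds first, then biotinylated RON2 peptide at 25 nM; detection used donor plus acceptor beads, 10 µg/mL apiece, read by AlphaScreen after 30 min at room temperature.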
Cycloheximide cs: Cycloheximide Counterscreen for Small Molecule Inhibitors of Shiga Toxin | cell reporter, cycloheximide protein synthesis inhibition counterscreen | max response, % | 12% of 300,000 active | AID 2314, 2010; in the data active means max response mostly above about 13%, no sharp cut-off; inactive means mostly below about 14%; further: read at 38.3 µM for the half of the compounds with a filed dose; 0% is about no effect
* = called active by the depositor; i = inactive; ? = inconclusive; nt = no result shown; + = active, no number; ! = not confirmed by another sample; [ ] = dose if it differs, or a comment. Unless noted, the call rests on the fitted dose curve; in most records, active means well fitted curve in the direction sought with a large enough effect; inconclusive means small, poorly fitted or top-dose-only effect, or another doubt; inactive means no such curve, though single readings can be large; an effect the other way counts as inactive or inconclusive.

SMILES | Shiga inhibitor | Pf growth 96h | Pf growth 48h | SARS PLP yeast | AMA1-RON2 inh | Cycloheximide cs
COc1cccc(C(C(=O)Nc2ccc(F)cc2)N(C(=O)Cn2nnc3ccccc32)C2CC2)c1 (stereo not drawn) | -14 | 10µM* | ? | 1% | -6% | -1
CC(=NNC(=O)c1ccncc1)c1cccc(Br)c1 | nt | nt | nt | nt | 21% | nt
Cc1cc(=O)oc2c1c(C)nn2-c1cccc(Cl)c1 | -4 | 3%[5.75 µM] | 2% | 2% | -4% | -4
CC(=O)Nc1ccc(S(=O)(=O)NCCC(=O)N2CCC(Cc3ccccc3)CC2)cc1 | nt | 5.2µM* | ? | -3% | -15% | nt
CCCC(=O)N1CCN(c2ccc(NC(=O)c3ccc([N+](=O)[O-])o3)cc2)CC1 | -33 | 114% | 17µM* | 0% | -26% | -18
COc1cccc(CNC(=O)C2CCCN(S(=O)(=O)c3cccc4nonc34)C2)c1 (stereo not drawn) | -18 | ? | nt | 0% | 5% | -8
COc1ccc(CNC(=S)Nc2ccc(OC)cc2)cc1 | 33 | 325% | -6% | 11µM* | 6% | -2
COc1ccc(OC)c(NC(=O)c2[nH]c(C)c(C(C)=O)c2C)c1 | 29 | 49% | 37% | 4% | -7% | 11
CC[C@H](C)[C@@H](CNC)NC[C@@H](Cc1ccc(O)cc1)NCC(C)(C)C | -7 | 13µM* | ? | -3% | 123% | -1
CCCCC12CN3CCN(CC(C3)/C1=N\NC(=O)c1ccccc1N)C2 | 83* | 9% | 25% | 1% | 0% | 46*
Cc1ccc(Nc2nnc(SCC(=O)c3ccc(Br)s3)s2)c(C)c1 | 17 | 1µM* | -4% | -11% | 7%[11.6 µM] | 8
Cc1ccc(NC(=O)c2nc(S(=O)(=O)Cc3ccccc3)ncc2Cl)cc1 | 23 | 25% | 50% | -18% | -1% | 12
O=C(NCCc1ccccc1F)c1cccc2cccnc12 | 82* | 0% | ? | -14% | -13% | 52*
CN1c2ccc([N+](=O)[O-])cc2CC2(C(=O)NC(=O)N(c3ccc(Br)cc3)C2=O)C1c1ccccc1 (stereo not drawn) | -3 | ? | 1.7µM* | 0% | -25% | 0
COc1ccccc1OCCSc1nc2ccccc2c(=O)[nH]1 | 48* | 31% | 18% | 0% | -10% | 14*
COCC(C)n1c(C)cc(C(=O)CSc2nnc(N)s2)c1C (stereo not drawn) | 37 | nt | ? | 3% | -2% | 24*
COc1ccc(OCc2cc(C(=O)NC3Cc4ccccc4C3)no2)c(Cl)c1 | 13 | 1% | 15% | -4% | 9% | -4
COc1ccc(N2CCN(C(=O)c3ccc(COc4ccc([N+](=O)[O-])cc4)o3)CC2)cc1 | -5 | 0% | ? | -10% | ? | -2
COc1ccc(C2=CC(c3sccc3C)n3nnnc3N2)cc1 (stereo not drawn) | 109* | 52% | 159% | -2% | 60% | 40*
O=C(NC1CCCC1)C(c1ccc(F)cc1)N(C(=O)c1csnn1)C1CC1 (stereo not drawn) | -1 | -2% | 12% | -2% | 15% | -2
S=c1nccc(-c2ccc(Cl)cc2)[nH]1 | 3 | 12% | 20% | 0% | 92% | 1
O=C(NCc1cccs1)c1cc2c(s1)-c1ccccc1OC2 | 32 | -24% | 1% | -29% | 79% | 20*
COc1ccc2nc(-c3ccccc3)[nH]c(=O)c2c1 | nt | nt | nt | nt | 7% | nt
COc1ccc(C(=O)c2ccccc2)c(O)c1 | + | 15µM*! | ? | -3% | 6% | 26*
Cc1ccc(NC(=O)COC(=O)c2ccccc2Cl)cc1S(=O)(=O)N(C)C | 71* | 0% | ? | -8% | 7% | 32*
SMILES | Shiga inhibitor | Pf growth 96h | Pf growth 48h | SARS PLP yeast | AMA1-RON2 inh | Cycloheximide cs
CCOC(=O)C(NCc1ccc2c(c1)OCO2)(NC(=O)c1ccccc1)C(F)(F)F (stereo not drawn) | -13 | 37% | 15% | 4% | 43% | -2
Cc1ccc(C(=O)NCCC(=O)N2CCOCC2)cc1 | 85* | 12% | 184% | -1% | -8% | 50*
O=C(COc1ccc(Cl)cc1)Nc1cnn(Cc2c(Cl)cccc2Cl)c1 | 2 | ? | -24% | 10% | -10% | 10
COc1ccc(C)cc1NC(=O)c1sc2ncn(CC(=O)N3CCCCC3)c(=O)c2c1C | -5 | ? | -2% | -5% | 15% | -3
Cc1cc(C)c(C(=O)CSc2nnc(N)s2)c(C)c1 | 28 | 2% | 6% | 0% | 9% | 3
CCOCCCNC(=O)c1cc(C)nn1-c1ccccc1 | 20 | 12µM* | 8% | 6% | 6% | -4
C=CCOc1ccccc1CN1CCCCCC1 | 11 | ? | 4% | -3% | 3% | -2
CCOc1ccc(N2C(=O)C3C(c4ccccc4F)NN(C(=O)c4ccc(C)cc4)C3C2=O)cc1 (stereo not drawn) | 11 | -9% | 13% | -3% | 0% | -2
COc1cc(C(=O)OCC(=O)Nc2ccc(S(=O)(=O)NC3=NCCCCC3)cc2)cc(OC)c1OC | nt | nt | nt | 6% | 6% | nt
O=C(Nc1ccccc1)[C@@H]1[C@@H]2C(=O)N(c3ccc(F)cc3)C(=O)[C@@H]2[C@H]2C=CC=NN21 | 25 | 2% | -7% | 0% | -18% | 6
COC(=O)c1c(NC(=O)CSc2ccccc2N)sc(C)c1C | -4 | ? | ? | -3% | -24% | 9
O=S(=O)(CCOc1ccccc1)c1nc2ccccc2[nH]1 | 23* | ? | -12% | -3% | 1% | 18*
CC(=O)Nc1ccc(Nc2ncnc3c2cnn3-c2cccc(C)c2)cc1 | 55* | 15% | 33% | 5% | 0% | 33*
COc1ccc(CCc2nnc(CCC(=O)N(C)Cc3ccncc3C)o2)cc1 | 70* | ? | 27% | 0% | 0% | 22*
CCOC(=O)C1CCCN(C(=O)c2cccc(Cl)c2)CC1 (stereo not drawn) | nt | nt | nt | nt | 0% | nt
O=C1c2cccnc2C(Nc2ccc(Br)cc2)N1Cc1cccs1 (stereo not drawn) | -18 | 0% | 12% | 1% | -1% | 6
COc1ccc(S(=O)(=O)N(C)c2ccc(C(=O)NC3CC3)cc2)cc1 | -11 | ? | ? | -1% | 0% | -1
O=C(O)/C=C/C(=O)NC1CCCCC1 | -10 | -3% | 10% | 15% | -5% | -3
COc1cc(Cl)ccc1OCc1cc(C(=O)N2CCN(C)CC2)no1 | 7 | ? | 10% | 0% | -2% | 8
Clc1ccc2c(c1)C(N1CCNCC1)Cc1ccccc1S2 (stereo not drawn) | -20 | 13µM* | 10µM* | -21% | -6% | -11
O=C(O)c1cccc(NC(=O)c2ccc(Cl)c(S(=O)(=O)N3CCCCCC3)c2)c1 | 101* | ? | i | 2% | 0% | 50*
Cc1cc(C)c(C#N)c(SCC(=O)c2ccc(Cl)cc2Cl)n1 | -16 | 10µM* | 13µM* | -9% | ? | -5
COc1ccc(N(C)S(=O)(=O)c2cccc(C(=O)Nc3cccc(C(=O)NC4CC4)c3)c2)cc1 | nt | 15µM* | 5.2µM* | -4% | -3% | nt
Cc1ncc(CO)c2cc(C(=O)Nc3ccccc3Cl)c(=Nc3cccc(C(N)=O)c3)oc12 | -4 | -5% | 40% | 0% | -8% | -4

Screening data from PubChem.
